From PubChem
This is a sample that favours compounds with a hit; in the whole collection about 19% have one here.
ELG1 repair inh – blocks ELG1-dependent DNA repair in HEK293T cells. AID 504467. HEK293T ELG1-luciferase reporter, luminescence, 16 h; DNA damage induced by 5-fluorouridine. Potency, µM (highest dose often 46.1 µM), hits mostly inhibitors. actives 2.3% (n = 330,000); also: nearly all actives have a fitted effect of over 55% in size
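Quantitative HTS, concentration-response format. 2,000 cells/well co-treated with 5-fluorouridine and compound, 16 hr in 5% CO2 at 37 °C; ONE-Glo luminescence read after 30 min.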
HT1080 IDH1KD tx – kills HT-1080 cells with IDH1 knockdown | HT-1080 IDH1 knockdown viability, ATP luminescence, 48 h | Potency, µM (series often up to 46.1 µM), most hits filed as cytotoxic | actives 2% (n = 360,000) | AID 686971
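CellTiter-Glo luminescence after 48 h compound exposure at 37 degrees C of IDH1-knockdown HT-1080 cells in 5% FBS RPMI. %Activity scaled between DMSO wells and cell-free media wells, with curves fitted and assigned curve classes.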
IL1B secr inh – inflammasome signaling inhibition, IL-1 beta readout. THP-1 LPS/ATP IL-1B secretion, AlphaLISA, 16 h; hits give low values. activity change, % at 57.5 µM. actives 4.7% (n = 360,000); in the data active = activity change below about -50%; inconclusive = mostly about -30% to -49%
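Secreted IL-1B measured by AlphaLISA bead assay after 16 h compound exposure of THP-1 cells; compounds (final up to 57.5 uM) added 1 h before LPS (250 ng/mL) and ATP (1.25 mM) stimulation; lower signal means less secretion.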
HT1080NT lethal – kills 2HG-producing HT-1080-NT fibrosarcoma cells; Potency, µM (top dose mostly 46.1 µM), most hits filed as cytotoxic; actives 1.6% (n = 360,000); HT-1080-NT fibrosarcoma viability, CellTiter-Glo ATP luminescence, 48 h;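 also: NT is the 2HG producing partner of a matched IDH1 knockdown line; nearly all actives have a fitted effect of over 55% in size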
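HT-1080-NT fibrosarcoma cells (2HG-overproducing), 750 cells/well in RPMI with 5% FBS, dosed after 2 h and incubated 48 h at 37C. CellTiter-Glo luminescence normalized to DMSO and no-cell wells; concentration-response curves fitted and classed.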
DT40 TDP1 no CPT – qHTS for Inhibitors of human tyrosyl-DNA phosphodiesterase 1 (TDP1): qHTS in cells in absence of CPT; DT40 Tdp1-/- hTDP1 cells, no CPT, ATP luminescence, 48 h; Potency, µM (titrated, usually from 46.2 µM), most hits filed as inhibitors; actives 15% (n = 420,000); AID 686978, 2013; also: nearly all actives have a fitted effect of over 55% in size
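Camptothecin absent (DMSO only). Human TDP1-complemented DT40 knockout cells, 400 cells/well, 37 °C for minimum 48 hr; ATP measured via CellTiter-Glo, 30 min dark incubation, luminescence.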
TDP1 cell CPT – growth inhibition of DT40 Tdp1-/-;hTDP1 cells with camptothecin (screen for TDP1 inhibitors); chicken DT40 Tdp1-/-;hTDP1 cells + 20 nM CPT, ATP luminescence, 48 h; AID 686979; Potency, µM (highest dose often 46.2 µM), usual class: inhibitors; actives 12% (n = 420,000); also: nearly all actives have a fitted effect of over 55% in size
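Chicken DT40 Tdp1-/- cells complemented with human TDP1, 400 cells/well, exposed to compounds plus 20 nM camptothecin for at least 48 h at 37 C; viability read as ATP content by CellTiter-Glo luminescence.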
A number is an active result; – = inactive; ? = inconclusive; · = no result given. Unless noted, calls follow the shape of the dose curve; as a rule, active = well fitted curve in the direction sought with a large enough effect; inconclusive = small, poorly fitted or top-dose-only effect, or another doubt; inactive = no such curve, though single readings can be large; an effect the other way counts as inactive or inconclusive.

SMILES | ELG1 repair inh | HT1080 IDH1KD tx | IL1B secr inh | HT1080NT lethal | DT40 TDP1 no CPT | TDP1 cell CPT
CCC1(C(=O)NC(=Nc2ccccc2)Nc2ccccc2)CCOC1=O (stereo unspecified) | · | – | – | – | – | –
COC(=O)c1ccccc1NC(=O)c1cc2c(-c3ccc(OC)c(OC)c3)nn(C)c2s1 | · | · | · | · | – | –
O=C1N/C(=C/c2ccc(Br)cc2)C(O)=C1C=NCc1ccccc1 | ? | ? | – | ? | 2.3µM | 2.9µM
O=C(NN1CCOCC1)c1cc(-c2ccc(Br)cc2)nc2ccccc12 | – | – | – | – | 7.3µM | ?
COc1cc(OC)c(N(C)S(=O)(=O)c2cccc(C(=O)OCC(=O)c3c[nH]c4ccccc34)c2)cc1Cl | 20.6µM | ? | – | – | 23.1µM | ?
CCN(CC)CC(=O)N1c2ccccc2Sc2ccccc21 | – | – | – | – | – | ?
CCOC(=O)[C@]12CCCC=C1N(Cc1ccc3c(c1)OCO3)C(=O)[C@H](CC(=O)NCCc1ccccc1OC)C2 | · | – | ? | ? | 16µM | ?
N#CCCn1cc(CNCc2cccnc2)c(-c2ccccc2)n1 | · | · | · | · | – | ?
CC1Sc2ccc(C(=O)NCc3cccc(C(F)(F)F)c3)cc2NC1=O (stereo unspecified) | – | – | – | – | – | ?
Cc1ccc(Cc2c(-c3ccc(F)cc3)nc3c(C)cc(Br)cn23)cc1 | · | ? | – | ? | 16µM | 21µM
COCCCN1C(=O)c2ccc(C(=O)OCC(=O)N3CCN(c4ccccc4)CC3)cc2C1=O | – | – | – | – | – | –
CCc1nc2ccc(C(=O)NCCNC(C)=O)cn2c1N(C)Cc1ccc(OC)cc1 | · | – | – | – | – | –
CNC(=S)N1CCN(c2nc(-c3cccc(OC)c3)cs2)CC1 | – | – | – | – | ? | ?
Cc1ccccc1Cn1c(=O)n(CCCCC(=O)NCCc2ccccc2)c(=O)c2ccccc21 | · | · | · | · | ? | –
CC(C)COc1ccc(C(=O)NCC2OCCc3ccccc32)cc1 (stereo unspecified) | · | · | · | · | 15µM | ?
Cc1cc(N)n(-c2ncnc3scc(-c4ccc(Cl)cc4)c23)n1 | – | – | – | – | – | –
Cn1c(=O)c2sccc2n2c(CCCC(=O)NCc3ccc(F)cc3)nnc12 | – | – | – | – | – | –
Fc1ccc(CN2CCN(c3ncnc4scc(-c5ccc(F)cc5)c34)CC2)cc1 | 20.6µM | ? | – | ? | 23.1µM | 16.4µM
COc1ccc2nc(NC(=O)c3cc(S(=O)(=O)N4CCOCC4)ccc3C)sc2c1 | ? | – | – | – | 18µM | ?
CCNC(=O)C1(C)CCN(C(=O)c2cccc(Cl)c2)C1 (stereo unspecified) | · | – | – | – | – | –
O=C(Nc1ccc(N2CCOCC2)cc1)c1cc2c(s1)CCCCC2 | – | 7.3µM | -80 | – | 21µM | 23µM
Cc1cc(C)c(S(=O)(=O)NCC2CCC(C(=O)NCc3ccccn3)CC2)c(C)c1 (stereo unspecified) | – | – | – | – | – | –
CCCN(CC(=O)Nc1ccccc1C)C(=O)c1ccc(COc2ccccc2)cc1 | ? | – | – | – | ? | 23µM
Cc1cccc(C(=O)Nc2ccccc2C(=O)OCc2cc(=O)n3nc(C4CC4)sc3n2)c1 | · | · | · | · | – | –
COc1ccc(COC[B-](F)(F)F)cc1 | · | – | -52.9 | – | – | –
SMILES | ELG1 repair inh | HT1080 IDH1KD tx | IL1B secr inh | HT1080NT lethal | DT40 TDP1 no CPT | TDP1 cell CPT
CC(=O)Nc1cc(C(F)(F)F)ccc1N1CCOCC1 | · | – | – | – | – | –
CC1CCc2c(sc3nnn(Cc4ccc(F)cc4)c(=O)c23)C1 (stereo unspecified) | · | · | · | · | 26µM | 3.3µM
COc1ccc(NC(=O)COC(=O)Cc2ccc(Br)cc2)cc1 | – | – | – | – | – | –
COc1cccc(N2CC(NC(=O)COc3ccccc3F)CC2=O)c1 (stereo unspecified) | · | · | · | · | – | –
O=C(CCc1nc2cccnc2n1Cc1ccccc1)NCCc1ccc(Cl)cc1 | – | – | – | – | 21µM | ?
Oc1c(Cl)cc(Oc2cc(Cl)c(O)c(CN3CCOCC3)c2)cc1CN1CCOCC1 | · | – | – | – | ? | –
CCCNC(=O)C1CCN(S(=O)(=O)c2c(C)noc2/C=C\c2ccc(OC)cc2)CC1 | – | – | – | – | – | –
CCOC(=O)Nc1ccc2c(c1)N(C(=O)CCN(C)C)c1ccccc1S2 | – | – | ? | – | – | –
CC(C)CN(CC(C)C)C(=S)Nc1ccc(Cl)cc1 | – | ? | – | – | ? | –
COc1cccc(CNc2nc(NC(C)C)nc3ccsc23)c1 | · | ? | – | ? | ? | 23µM
COC1(NS(=O)(=O)c2ccc(Br)cc2)C(C)=CC(=O)C=C1C | – | – | – | – | ? | 13µM
Cc1nc(C)c(-c2csc(Nc3ccc(Cl)cn3)n2)s1 | · | – | – | – | ? | 18.4µM
CSCCC(NS(=O)(=O)c1ccc2c(c1)oc(=O)n2C)C(=O)N1CCN(c2cccc(Cl)c2)CC1 (stereo unspecified) | · | · | · | · | 21µM | ?
COc1ccccc1NC(=O)COc1ccccc1C(=O)c1cnn(-c2ccccc2)c1 | – | – | – | – | 23.1µM | 20.6µM
CS(=O)(=O)c1ccc(C(=O)OCC(=O)N2CCCC2)cc1[N+](=O)[O-] | · | · | · | · | 4µM | 5µM
O=C(NC1CCCC1)c1c[nH]c2ccc(S(=O)(=O)Nc3cccc(C(F)(F)F)c3)cc2c1=O | · | · | · | · | 20.6µM | ?
CCN(C(=O)CSc1nnc(Cn2nnc3ccccc32)o1)c1nc(-c2ccccc2)cs1 | 18µM | – | – | – | ? | 23µM
Cc1c(NC(=O)C(C)Sc2ncnc3ccccc23)c(=O)n(-c2ccccc2)n1C (stereo unspecified) | – | – | – | – | – | –
Nc1c(N(Cc2ccco2)C(=O)COc2ccccc2F)c(=O)[nH]c(=O)n1Cc1ccccc1 | – | – | – | – | – | –
Nc1ccccc1C(=O)Nc1ccc(Cl)cc1Cl | ? | – | – | – | ? | –
Cc1nc(-c2ccc(C)c(S(=O)(=O)N3CCC(C(=O)Nc4ccc(Cl)cc4)CC3)c2)no1 | · | · | · | · | ? | 16µM
